Results on 13 compounds are retold here after PubChem BioAssay.

A short description of assay [1]: binders of probe aFSTL3 on microarray, primary screen, stem cell growth factor project, biochemical, small-molecule microarray, fluorescence 635/667 (AID 1064).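 Note: measures binding of the biotinylated anti-FSTL3 antibody to printed compounds.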 The following applies: higher = more signal.
Assay [2] is described as follows: binders from COS7 lysate, DM2A8 probe, primary screen, torsin A project, cell lysate, small-molecule microarray, fluorescence 635/667 (AID 1065). The following applies: higher = more signal, COS7 lysate expressing mutant human TOR1A.
Assay [3] can be described thus: binders of probe aFGF2 on microarray, primary screen, stem cell growth factor project, biochemical, small-molecule microarray, fluorescence 635/667 (AID 1067).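 Note: measures binding of biotinylated aFGF2 protein to printed compounds on slides; z-score merges feature fluorescence and signal-to-noise across triplicate slides.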 The following applies: higher = more signal.
Assay [4] can be described thus: binders of probe aFGF10 on microarray, primary screen, stem cell growth factor project, biochemical, small-molecule microarray, fluorescence 635/667 (AID 1071).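 Note: score merges 667 nm spot intensity and signal to noise from triplicate slides.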 The following applies: higher = more signal.
Assay [5] deals with Neurogenic locus notch homolog protein 2 (Homo sapiens) (UniProt Q04721). Kind of assay: Notch2 binders on small-molecule microarrays, primary screen, biochemical, small-molecule microarray, 635 nm fluorescence, stem cell growth factors (AID 1073). The following applies: Notch2 binding, higher = more signal.
The target of assay [6] is Pro-neuregulin-1, membrane-bound isoform (Homo sapiens) (UniProt Q02297). In words: NRG1 binders on small-molecule microarrays, primary screen, psychiatric disease protein project, biochemical, small-molecule microarray, fluorescence 635/667 (AID 1075).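 Note: score combines 667 nm spot fluorescence with signal to noise.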 The settings on record: NRG1 binding, 635 nm fluorescence, higher = more signal.
Assay [7] concerns Neuregulin-1 EGF-like domain. In words: binders of neuregulin-1 EGF-like domain, primary screen, biochemical, small-molecule microarray, 635 nm fluorescence (AID 1081).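 Note: binding of the protein to compounds printed on small-molecule microarray slides.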 The settings on record: small-molecule microarray binding, higher = more signal.
A short description of assay [8]: FRG1 promoter luciferase signal modulators, primary screen, FRG1 inhibition for FSHD, cell-based, C2C12 myotubes, firefly/Renilla luciferase, luminescence (AID 1084). The settings on record: higher = more signal, called active from +8 up or from −8 down.
The nature of assay [9]: binders of probe aFST on microarray, primary screen, stem cell growth factor project, biochemical, small-molecule microarray, fluorescence 635/667 (AID 1086).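 Note: score merges 667 nm fluorescence with signal-to-noise of each printed compound spot.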 The settings on record: higher = more signal.
Assay [10] in a line: binders of probe aHhip on microarray, primary screen, stem cell growth factor project, biochemical, small-molecule microarray, fluorescence 635/667 (AID 1087).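 Note: score merges spot fluorescence at 667nm with spot signal to noise ratio.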 The following applies: higher = more signal.

The source made the active and inactive calls.

Sequence of Neurogenic locus notch homolog protein 2 (Homo sapiens) (Q04721 whole entry, looked up, canonical isoform): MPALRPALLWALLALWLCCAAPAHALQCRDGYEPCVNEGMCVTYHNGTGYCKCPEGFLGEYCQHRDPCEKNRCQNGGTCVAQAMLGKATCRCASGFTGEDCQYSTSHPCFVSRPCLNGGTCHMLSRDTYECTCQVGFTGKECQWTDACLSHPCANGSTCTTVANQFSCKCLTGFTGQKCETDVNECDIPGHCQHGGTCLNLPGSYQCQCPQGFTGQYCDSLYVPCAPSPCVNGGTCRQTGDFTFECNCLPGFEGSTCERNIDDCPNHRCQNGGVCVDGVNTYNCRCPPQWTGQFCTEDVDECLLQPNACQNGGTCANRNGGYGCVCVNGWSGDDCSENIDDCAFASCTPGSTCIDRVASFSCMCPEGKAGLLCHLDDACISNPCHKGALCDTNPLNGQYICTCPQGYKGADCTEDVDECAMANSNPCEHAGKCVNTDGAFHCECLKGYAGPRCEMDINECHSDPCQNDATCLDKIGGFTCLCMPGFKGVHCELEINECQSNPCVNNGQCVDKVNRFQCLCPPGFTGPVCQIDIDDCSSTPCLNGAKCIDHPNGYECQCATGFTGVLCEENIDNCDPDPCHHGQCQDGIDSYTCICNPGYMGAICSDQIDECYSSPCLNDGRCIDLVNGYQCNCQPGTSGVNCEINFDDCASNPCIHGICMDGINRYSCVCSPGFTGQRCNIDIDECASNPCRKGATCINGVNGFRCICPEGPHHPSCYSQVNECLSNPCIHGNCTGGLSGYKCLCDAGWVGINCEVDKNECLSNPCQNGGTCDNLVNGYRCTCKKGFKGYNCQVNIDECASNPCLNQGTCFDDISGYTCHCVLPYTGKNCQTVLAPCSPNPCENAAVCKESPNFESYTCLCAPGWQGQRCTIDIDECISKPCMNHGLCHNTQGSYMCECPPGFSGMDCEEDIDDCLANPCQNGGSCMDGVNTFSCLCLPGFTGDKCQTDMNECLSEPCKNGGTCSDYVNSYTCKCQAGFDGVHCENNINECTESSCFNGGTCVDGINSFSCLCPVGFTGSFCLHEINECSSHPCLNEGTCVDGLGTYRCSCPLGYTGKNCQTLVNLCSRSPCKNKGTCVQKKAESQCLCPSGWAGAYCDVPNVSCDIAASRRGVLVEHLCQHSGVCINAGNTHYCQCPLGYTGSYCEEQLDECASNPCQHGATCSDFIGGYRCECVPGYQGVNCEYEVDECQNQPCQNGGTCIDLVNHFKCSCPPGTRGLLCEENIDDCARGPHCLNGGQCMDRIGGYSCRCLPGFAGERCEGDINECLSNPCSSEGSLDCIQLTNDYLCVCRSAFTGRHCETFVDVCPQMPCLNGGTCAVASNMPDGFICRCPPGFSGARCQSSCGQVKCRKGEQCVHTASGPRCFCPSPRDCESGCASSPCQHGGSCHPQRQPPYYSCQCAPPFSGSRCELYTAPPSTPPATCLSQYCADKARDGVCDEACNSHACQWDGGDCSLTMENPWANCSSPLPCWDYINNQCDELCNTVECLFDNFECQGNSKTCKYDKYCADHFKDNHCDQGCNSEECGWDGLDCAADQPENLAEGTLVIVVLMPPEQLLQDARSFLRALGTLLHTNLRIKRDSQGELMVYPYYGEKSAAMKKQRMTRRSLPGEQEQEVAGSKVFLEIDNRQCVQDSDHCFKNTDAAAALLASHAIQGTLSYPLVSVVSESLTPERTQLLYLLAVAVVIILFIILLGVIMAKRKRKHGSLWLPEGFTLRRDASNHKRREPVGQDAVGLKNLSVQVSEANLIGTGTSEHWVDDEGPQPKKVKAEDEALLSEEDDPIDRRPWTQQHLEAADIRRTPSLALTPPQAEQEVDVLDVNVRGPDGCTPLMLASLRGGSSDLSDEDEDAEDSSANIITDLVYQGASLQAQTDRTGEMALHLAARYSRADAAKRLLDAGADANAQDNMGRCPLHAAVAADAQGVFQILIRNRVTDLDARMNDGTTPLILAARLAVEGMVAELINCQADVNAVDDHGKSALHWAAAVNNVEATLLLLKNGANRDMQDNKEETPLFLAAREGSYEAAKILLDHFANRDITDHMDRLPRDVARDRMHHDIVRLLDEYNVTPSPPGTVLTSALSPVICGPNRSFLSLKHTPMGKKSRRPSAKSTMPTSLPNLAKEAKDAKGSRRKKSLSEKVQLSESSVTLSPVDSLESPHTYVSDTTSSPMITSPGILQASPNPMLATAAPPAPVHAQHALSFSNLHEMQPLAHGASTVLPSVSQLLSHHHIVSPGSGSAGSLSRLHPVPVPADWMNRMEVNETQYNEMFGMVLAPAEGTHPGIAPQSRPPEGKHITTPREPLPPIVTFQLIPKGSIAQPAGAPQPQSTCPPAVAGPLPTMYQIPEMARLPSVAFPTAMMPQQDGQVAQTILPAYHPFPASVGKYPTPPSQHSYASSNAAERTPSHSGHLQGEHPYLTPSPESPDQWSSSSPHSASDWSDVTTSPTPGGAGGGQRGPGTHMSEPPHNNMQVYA
Sequence of Pro-neuregulin-1, membrane-bound isoform (Homo sapiens) (Q02297 whole entry, looked up, the tested form may be a part, canonical isoform): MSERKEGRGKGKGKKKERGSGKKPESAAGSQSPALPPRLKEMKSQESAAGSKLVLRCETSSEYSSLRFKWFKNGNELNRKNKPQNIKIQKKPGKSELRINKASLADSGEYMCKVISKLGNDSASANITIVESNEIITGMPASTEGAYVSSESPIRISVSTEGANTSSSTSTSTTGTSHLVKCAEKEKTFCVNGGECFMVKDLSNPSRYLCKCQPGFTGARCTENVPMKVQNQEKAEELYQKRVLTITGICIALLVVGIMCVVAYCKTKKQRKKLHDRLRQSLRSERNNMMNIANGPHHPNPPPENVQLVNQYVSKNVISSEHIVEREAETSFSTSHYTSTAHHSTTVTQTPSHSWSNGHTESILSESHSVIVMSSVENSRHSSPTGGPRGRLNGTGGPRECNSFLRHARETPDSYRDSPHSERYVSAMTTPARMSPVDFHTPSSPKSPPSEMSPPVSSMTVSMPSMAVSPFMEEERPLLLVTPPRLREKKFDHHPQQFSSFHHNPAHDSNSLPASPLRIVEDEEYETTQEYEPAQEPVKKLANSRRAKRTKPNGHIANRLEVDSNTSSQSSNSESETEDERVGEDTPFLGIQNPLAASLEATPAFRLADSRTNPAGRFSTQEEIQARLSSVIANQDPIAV

For `COc1ccc(C#Cc2ccc3c(c2)[C@]2(C(=O)N3)[C@H](c3ccc(O)cc3)N3[C@H](c4ccccc4)[C@H](c4ccccc4)OC(=O)[C@H]3[C@@H]2C(=O)Nc2nc3ccccc3s2)cc1`, the composite z-score is -0.552 in assay [1]; -0.133 in [2]; -0.0242 in [3]; 0.534 in assay [4]; 1.6 in assay [5]; 1.69 in [6]. The composite z-score amounted to 1.36 in assay [7], 1.01 in assay [9] and 0.113 in assay [10]. Further, in assay [8], the z-score is 1.33 (inactive).

In the case of `Cc1ccc(NN2C(C(O)c3c(F)cccc3Cl)C=CC3C(=O)N(C4CCCCC4)C(=O)C32)cc1` (stereo not given), the composite z-score in assay [1] stood at 1.14; in assay [2], 0.44; in assay [3], 0.0749; in assay [4], 0.507; in assay [5], 1.55; in assay [6], 1.46. Moreover, the values for the composite z-score in [7], in assay [9] and in [10] were 1.06, 0.697 and -0.254, respectively. In addition, the z-score in [8] is 0.0701 (inactive).

As to `COCCCNC(=O)[C@@]1(CCC(=O)OC(C)(C)C)N=C(c2ccc(OCCCO)cc2)O[C@H]1c1ccccc1N=[N+]=[N-]`, the composite z-score in [1] came to 0.913; in [2], 1.5; in [3], 0.0999; in assay [4], 1.14; in assay [5] it was 1.41; in assay [6], 1.9. For the same compound, the composite z-score in assay [7] was 1.4; in [9], 1.03; in assay [10], 0.0053. Further, in assay [8], the z-score is 2.62 (inactive).

As for `COC(=O)C(CC#Cc1ccc2c(c1)[C@]1(C(=O)N2)[C@H](c2ccc(O)cc2)N2[C@H](c3ccccc3)[C@H](c3ccccc3)OC(=O)[C@H]2[C@@H]1C(=O)NC[C@H](O)c1ccccc1)C(=O)OC`, the composite z-score was -0.14 in assay [1]; 0.249 in assay [2]; -0.0592 in [3]; 1.06 in assay [4]; 0.791 in [5]; -0.0744 in [6]. The composite z-score in [7] was 1.4; in assay [9], 0.257; in assay [10] it was 0.0749. Moreover, the z-score in [8] is 0.798 (inactive).

Consider `C=C[C@H]1C(C(=O)OCC)=CC[C@@H](c2ccccc2)N1S(=O)(=O)c1ccc(C)cc1`, for which the composite z-score turned out to be 0.131 in assay [1]; 0.431 in [2]; 0.16 in assay [3]; 0.693 in assay [4]; 1.25 in assay [5]; 1.04 in assay [6]. Also, the composite z-score in [7] is 0.779; in [9], 0.992; in assay [10], -0.266. The z-score in [8] was -3.11 (inactive).

For `COc1ccc(CCNC(=O)[C@@]2(c3ccc([N+](=O)[O-])cc3)CC(=O)N(C3CCCCC3)[C@@H]2c2ccc(CO)cc2)cc1`, the composite z-score in assay [1] stood at 0.376; in [2], 0.409; in [3], 0.0598; in assay [4], 0.325; in [5], 0.58; in [6], 1.54. The composite z-score in [7] was determined as 1.23; in [9] it was 0.602; in [10], 0.177. Moreover, the z-score in assay [8] is -0.517 (inactive).

`CN(C)CCCCCCNC(=O)[C@@H]1C[C@@H]2C(=O)N3CCC[C@H]3C(=O)N2[C@@H]1c1cccc(OCCO)c1`: the composite z-score in assay [1] turned out to be 0.117; in assay [2], 2.09; in assay [3] it was 0.1; in assay [4], 1.11; in assay [5], 0.623; in assay [6], 0.755. For the same compound, the results for the composite z-score in assay [7], in [9] and in assay [10] were 1.48, 0.518 and -0.0296, respectively. In addition, in assay [8], the z-score was 3.21 (inactive).

Consider `CCCCCN1CC=CC23O[C@@H]4/C=C\CCC(C)OC(=O)C4[C@H]2C(=O)N(C(CO)C(C)C)[C@@H]3C1=O` (stereo not given in full), for which the composite z-score in assay [1] is -1.2; in [2], -0.456; in assay [3], -0.245; in [4] it was -0.246; in assay [5], -0.406; in assay [6], 1.21. In addition, the figures for the composite z-score in assay [7], in [9] and in [10] were 1.38, -0.592 and -0.457, respectively. Moreover, the z-score in [8] was -0.23 (inactive).

Take `COc1cc2c(cc1O)C(c1ccc(CN3CCCC3)cc1)N(Cc1cc3c(cc1Br)OCO3)CC2` (stereo not given): the composite z-score in assay [1] was -0.373; in [2] it was -0.311; in [3], -0.0351; in assay [4], 0.183; in assay [5] it was 0.963; in assay [6], 0.729. For the same compound, the figures for the composite z-score in assay [7], in [9] and in assay [10] were 0.784, 0.296 and -0.201, respectively. Moreover, the z-score in assay [8] was 0.0296 (inactive).

As for `C=CCC(OC(C)=O)[C@@H]1[C@@H](N(Cc2ccc(-c3ccccc3)cc2)C(=O)c2ccc(-c3ccccc3)cc2)c2cc(OCCCO)ccc2N1C(=O)c1ccc2ccccc2c1` (stereo not given in full), the composite z-score in assay [1] is 0.0946; in assay [2], 0.107; in assay [3], -0.128; in assay [4] it was 0.178; in assay [5] it was -0.443; in assay [6] it was -0.227. Further, the composite z-score was -0.896 in assay [7], 0.352 in assay [9] and -0.353 in assay [10]. For the same compound, the z-score in assay [8] is 0.807 (inactive).

With `CC(C)C(CO)N1C(=O)[C@@H]2C3C(=O)OCCC/C=C\[C@H]3OC23C=CCN(Cn2nnc4ccccc42)C(=O)[C@@H]13` (stereo not given in full), the composite z-score in [1] was 0.314; in assay [2], -0.665; in [3] it was -0.148; in [4], -0.323; in assay [5] it was -0.72; in [6] it was 1.88. Besides, the composite z-score in assay [7] was 0.476; in [9] it was 0.013; in assay [10], -0.306. Further, the z-score in assay [8] is 0.0182 (inactive).

For the compound `COc1ccc([Si](C)(C)[C@H]2[C@H](CC(=O)N3Cc4ccccc4C[C@H]3CO)O[C@@]3(C(=O)N(Cc4ccc(N5CCOC5=O)cc4)c4ccccc43)[C@@H]2C)cc1`, the composite z-score in assay [1] was -0.315; in assay [2] it was 0.443; in assay [3], -0.0583; in assay [4] it was 0.345; in assay [5], 0.236; in [6], 0.744. Besides, the composite z-score was 1.1 in assay [7], 0.315 in assay [9] and -0.0296 in assay [10]. Further, in [8], the z-score was -4.08 (inactive).

`COC(=O)C1=CC(CCCO)=CC(c2cccs2)N(C)C=C1C(=O)OC` (stereo not given): the composite z-score in assay [1] is 0.0256; in assay [2], -0.106; in [3] it was -0.0737; in assay [4], -0.379; in assay [5] it was -0.324; in assay [6] it was 1.08. Further, the results for the composite z-score in assay [7], in [9] and in [10] were 1.33, -0.0824 and -0.0994, respectively. Further, the z-score in assay [8] was -0.656 (inactive).
